# Bioassay records (PubChem)
# LMP1 NFkB inh – Epstein-Barr LMP1 NF-kappaB reporter inhibition | LMP1-induced NF-kappaB luciferase reporter cells, luminescence | inhibition, % at 12.5 µM | 350,000 tested, 0.69% active; in the data active means inhibition above about 41%; inconclusive means no clear call, values can overlap the other calls;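 further: 0% = neutral control wells and 100% = reference inhibitor control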
# Shn3 inh set2 – reduces Shn3 3'UTR luciferase signal in osteoblasts; Clone20 osteoblast Shn3 3'UTR firefly luciferase, 24 h; inhibition, % at 12.5 µM; 360,000 tested, 0.52% active; AID 588674;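 active means mean inhibition of at least 75% with every replicate also reaching 75%; inconclusive means mean inhibition at least 75% but some replicate below; inactive means mean inhibition below 75%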;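 further: 0% = median of neutral control wells and 100% = pilot-screen positive control compound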
# TROY NFkB inh – TROY signaling inhibition. Q293 LMP1-TROYcd NF-kB luciferase reporter, 4 h. inhibition, % at 10 µM. 360,000 tested, 0.98% active;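 active means compounds whose plate-normalised and pattern-corrected inhibition of the luciferase reporter signal at the single screening dose is 50% or more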
# MITF TRPM1 inh – MITF TRPM1 promoter inhibition in SK-MEL-5 cells | SK-MEL-5 TRPM1 promoter luciferase, 24 h | inhibition, % at 12.5 µM | 330,000 tested, 0.83% active;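 active means mean inhibition across replicates of 60% or more, whatever share of single replicates reaches that level; inconclusive means some that reach 60%, reason not given; inactive means mean inhibition across replicates below 60%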
# Peg3 prom inh-1 – reduces Peg3 promoter-driven luciferase expression in HeLa. HeLa PEG-Prom luciferase reporter, luminescence, overnight. inhibition, % at 20 µM. 360,000 tested, 1.7% active. AID 588405;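 active means inhibition of at least 50% at 20 µM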
# TWEAK Fn14 block – TWEAK-Fn14 signaling inhibition; TWEAK-stimulated Fn14 reporter cells, luciferase luminescence, 8 h; inhibition, % at 10 µM; 360,000 tested, 2% active; AID 1159606; in the data active means inhibition above about 50%
# Peg3 prom inh-2 – Peg3 promoter inhibition confirmation | HeLa PEG-Prom luciferase reporter, luminescence, overnight | 1,300 tested, 84% active | shares compounds with Peg3 prom inh-1 | inhibition, % at 20 µM;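 active means at 20 µM dose, 40% or more inhibition averaged across four replicates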
# Active calls of the source: *; ? = inconclusive; / = no result shown. This is a sample that favours compounds with a hit; in the whole collection about 4.1% have one here.
SMILES,LMP1 NFkB inh,Shn3 inh set2,TROY NFkB inh,MITF TRPM1 inh,Peg3 prom inh-1,TWEAK Fn14 block,others
CCOc1ccc(S(=O)(=O)N2CCCC(C(=O)Nc3ccccc3)C2)cc1 (centres undefined),-3,28,2,1,4,26,
Cc1cc(C)c2nc(N(CCCN(C)C)C(=O)c3ccc(S(=O)(=O)N4CCCCCC4)cc3)sc2c1,0,22,-16,19,80*,-27,Peg3 prom inh-2=99*
CN(C)c1ccc(N=Nc2nc3ccccc3n2C)cc1,57*,/,90*,?,104*,104*,Peg3 prom inh-2=88*
Cc1cc(C)c(C#N)c(SCc2ccc(F)cc2)n1,2,-7,-15,-4,4,-17,
COc1ccc(C2c3ccc4ccccc4c3Oc3ncn(CCCO)c(=N)c32)cc1 (centres undefined),-3,8,7,16,65*,-9,Peg3 prom inh-2=86*
CCc1c(OC(C)=O)c2ccccc2n(C)c1=O,-13,2,-38,-8,13,11,
O=C(Cn1ncc(Cl)c(Cl)c1=O)N1CCc2ccccc21,13,55,13,99*,108*,101*,Peg3 prom inh-2=99*
O=C(O)CSCC(=O)Nc1ccc(C2CCCCC2)cc1,58*,54,83*,74*,71*,92*,Peg3 prom inh-2=77*
NC(N)=N/N=C/c1ccc(OCc2ccccc2)c(OCc2ccccc2)c1,-24,67,16,82*,103*,-12,Peg3 prom inh-2=99*
CCc1ccc(S(=O)(=O)NCc2csc(C)n2)cc1,1,-7,3,-4,8,9,
CC(C)(C)c1cc(C(=O)N/N=C/c2ccccc2O)n(-c2ccccc2)n1,9,91*,9,48,50*,-3,
C(=Cc1cnc2ccccc2n1)c1ccc2c(c1)OCO2,80*,86*,81*,/,69*,98*,Peg3 prom inh-2=85*
Cc1ccc(C(=O)n2c(N)nc3ccccc32)cc1,65*,62,73*,67*,80*,99*,Peg3 prom inh-2=28
CCc1cc(C(=O)N/N=C/c2ccc(O)cc2O)c2ccccc2n1,11,93*,21,68*,52*,-21,
Cc1ccc(NC(=S)Nc2ccc3cn[nH]c3c2)cc1C,-4,-15,-11,-1,-18,-24,
COc1ccc(NC(=O)N2CCc3ccccc3C2)c(OC)c1,-8,-32,-70,-13,-134,-12,
O=C(Nc1nc(-c2ccc3c(c2)OCCO3)cs1)c1ccco1,-20,-53,11,-51,-255,26,
COC(=O)C(C)SC1=N/C(=C/c2ccc(-n3cncn3)cc2)C(=O)N1 (centres undefined),-1,1,28,18,16,42,
Cc1cc(C)c2sc(N(CCCN(C)C)C(=O)c3ccc(S(=O)(=O)N(C)C4CCCCC4)cc3)nc2c1,-6,1,-24,90*,107*,-39,Peg3 prom inh-2=98*
CN(CCOc1ccc(Cl)cc1)C(=O)c1cc(-c2ccco2)nc2ccccc12,11,3,8,8,64*,28,Peg3 prom inh-2=79*
CCCCOc1ccc(C(O)C(CN2CCCCC2)c2ccccc2)cc1 (centres undefined),4,36,-8,-6,-12,-24,
CN1[C@@H](COCc2ccccc2)C=CS1(=O)=O,/,-4,-2,/,4,0,
O=c1c2ccccc2sc2ccc(C#CC3(O)CCCCC3)cc12,81*,89*,92*,93*,79*,107*,Peg3 prom inh-2=92*
COCCn1c(C)cc(C(=O)COc2ccc(C)nc2[N+](=O)[O-])c1C,45*,58,9,36,66*,11,Peg3 prom inh-2=72*
O=S(=O)(c1ccccc1)N(CC(O)COc1ccccc1)c1ccccc1 (centres undefined),1,-10,-7,-5,12,3,
c1ccc(CN2CCC(Nc3nc(-c4cccnc4)nc4ccccc34)CC2)cc1,-9,6,-2,-4,100*,-87,Peg3 prom inh-2=70*
